BAZ2B inh: qHTS Assay for Inhibitors of BAZ2B. Bromodomain adjacent to zinc finger domain protein 2B (Homo sapiens), Q9UIF8. AlphaScreen BAZ2B-H3K14Ac peptide displacement. Potency, µM (titrated, usually from 114 µM), for inactives: at the top dose activity change, negative = inhibition, actives largely listed as inhibitors. AID 504333, 2011. 4.4% of 360,000 active; also: % is scaled to controls: 0 for no effect and ±100 for the full control effect; nearly all actives have a fitted effect of over 60% in size
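AlphaScreen displacement: compounds (up to 110uM) incubated 30 min at room temperature with a preformed 50 nM BAZ2B/50 nM biotinylated H3K14Ac peptide complex in PBS pH 7.4 with Tween-20. Donor and acceptor beads at 10 ug/mL final added, 20 min light-protected before reading.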
HP1b chromo inh: HTS for Inhibitors of HP1-beta Chromodomain Interactions with Methylated Histone Tails; Chromobox protein homolog 1 (Homo sapiens), P83916; AlphaScreen HP1-beta / biotin-H3K9me3 peptide binding; Potency, µM (highest dose often 114 µM), for the others: at the top dose activity change, negative = inhibition, most hits filed as inhibitors; 0.56% of 390,000 active; AID 540317, 2011; also: nearly all actives have a fitted effect of over 70% in size
Target sequence (P83916 whole entry, looked up): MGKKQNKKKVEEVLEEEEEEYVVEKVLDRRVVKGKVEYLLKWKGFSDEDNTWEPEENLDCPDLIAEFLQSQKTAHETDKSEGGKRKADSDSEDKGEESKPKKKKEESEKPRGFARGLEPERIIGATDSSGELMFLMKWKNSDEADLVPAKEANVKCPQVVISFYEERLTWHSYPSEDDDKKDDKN
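AlphaScreen: HP1-beta (50 nM) preformed 30 min with biotin-H3(1-18)K9me3 peptide (50 nM) in PBS pH 7.4, 0.01% Tween-20. Compound added for 30 min at RT, then streptavidin donor/nickel chelate acceptor beads (10 ug/mL) for 30 min.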
Sfp inh: qHTS Assay for Inhibitors of Bacillus subtilis Sfp phosphopantetheinyl transferase (PPTase); Biochemical Sfp PPTase activity, qHTS; Potency, µM, for the others: largest response in the series, negative = inhibition, most hits filed as inhibitors; 3.5% of 310,000 active;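 also: the enzyme is Sfp with the accession as filed and its product quenches rhodamine fluorescence; 0% = enzyme reaction without inhibitor and -100% = no enzyme wells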
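Fluorescence-quenching assay with 15 nM Sfp, 5 uM rhodamine-CoA and 12.5 uM BHQ-2-labelled ybbR peptide in pH 7.6 Hepes/MgCl2 buffer. Enzyme was pre-incubated with compound for 15 min at room temperature. Rate was taken from the 30-min fluorescence change (525/598 nm).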
G9a inh: qHTS Assay for Inhibitors of Histone Lysine Methyltransferase G9a; 8.8% of 350,000 active; Histone-lysine N-methyltransferase EHMT2 (Homo sapiens), Q96KQ7; G9a H3K9 monomethylation, AlphaScreen, 2 h; Potency, µM (top dose mostly 102 µM), inactives show at the highest dose activity, negative = inhibition, most hits filed as inhibitors; AID 504332, 2011; also: % is scaled to controls: 0 for no effect and ±100 for the full control effect; nearly all actives have a fitted effect of over 75% in size
Target sequence (Q96KQ7 913-1193 limits assumed): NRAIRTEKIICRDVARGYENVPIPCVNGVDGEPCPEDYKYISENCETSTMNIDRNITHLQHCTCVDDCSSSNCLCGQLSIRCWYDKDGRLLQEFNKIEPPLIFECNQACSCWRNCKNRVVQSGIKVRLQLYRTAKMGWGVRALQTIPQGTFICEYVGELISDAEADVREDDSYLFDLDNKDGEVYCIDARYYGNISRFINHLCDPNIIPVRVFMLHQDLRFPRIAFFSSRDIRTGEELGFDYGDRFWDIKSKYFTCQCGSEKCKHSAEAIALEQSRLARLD
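Enzyme 20 nM + cpd, 15 min RT; add b-H3K9 pep 500 nM / SAM 20 uM; 2 h RT; anti-H3K9me1 Ab 0.5 ug/mL + SA donor / anti-rabbit acceptor beads 20 ug/mL each, 10 min; AlphaScreen read.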
JMJD2A Tudor: qHTS Assay for Inhibitors of JMJD2A-Tudor Domain; Lysine-specific demethylase 4A (Homo sapiens), O75164; AlphaScreen JMJD2A-Tudor / H3K4me3 peptide binding; Potency, µM (top dose mostly 114 µM), inactives show top-dose activity change, negative = inhibition, hits mostly inhibitors; 4.4% of 390,000 active; also: % is scaled to controls: 0 for no effect and ±100 for the full control effect; nearly all actives have a fitted effect of over 50% in size
Numbers without * were called inactive; [ ] = remark or other dose. Compounds with a hit are over-represented: about 12% of the library has one in this group of screens. Calls follow the shape of the dose curve; as a rule, active = well fitted curve in the direction sought with a large enough effect; inconclusive = small, poorly fitted or top-dose-only effect, or another doubt; inactive = no such curve, though single readings can be large; an effect the other way counts as inactive or inconclusive. Potency is read from the fitted curve at half-maximal effect.

What do the screens show for `CCOc1ccc(NC(=O)CCn2c(=O)c3cccn3c3cccnc32)cc1`?
BAZ2B inh: -9.7%; HP1b chromo inh: 4.4%; G9a inh: -1.9%[59 µM]; JMJD2A Tudor: -14.3%

Results for CCc1n[nH]c(=S)n1/N=C/c1cc(OC)cc([N+](=O)[O-])c1O ?
BAZ2B inh: 13.8%; HP1b chromo inh: inconclusive; Sfp inh: 22.4µM*; G9a inh: 7.94µM*; JMJD2A Tudor: 5.01µM*

How did COC(=O)c1ccc(C(=O)OC)c(-n2c(=O)c3ccccc3c3ccccc3c2=O)c1 do in these assays?
BAZ2B inh: inconclusive; HP1b chromo inh: 39.2%; Sfp inh: 1.9%; G9a inh: 28.2µM*; JMJD2A Tudor: -26.4%

Results for CC(=Nc1ccccc1)C1=C(O)CCCC1=O ?
BAZ2B inh: 4.2%; HP1b chromo inh: 0.9%; Sfp inh: 14.5%; G9a inh: inconclusive; JMJD2A Tudor: 25.1µM*

What do the screens show for `C/C=C/c1ccc(OCC(O)CNCC(c2ccc(OC)cc2)N(C)C)c(OC)c1` (centres undefined)?
BAZ2B inh: 17.8µM*; HP1b chromo inh: -14.9%; Sfp inh: -24.2%; G9a inh: inconclusive; JMJD2A Tudor: 22.4µM*

Results for Cc1ccc(N2CC(C(=O)NC3=NCCS3)CC2=O)cc1C (centres undefined) ?
BAZ2B inh: 5.1%; HP1b chromo inh: 15.0%; Sfp inh: 3.5%; G9a inh: -12.8%[59 µM]; JMJD2A Tudor: -20.8%

What do the screens show for `O=C(Oc1ccccc1C(=S)N1CCOCC1)c1cccc([N+](=O)[O-])c1`?
BAZ2B inh: -15.0%; HP1b chromo inh: 4.3%; Sfp inh: 6.2%; G9a inh: 79.4µM*; JMJD2A Tudor: inconclusive

How did CCC1CCCCN1C(=S)NC(=O)c1ccc([N+](=O)[O-])cc1 (centres undefined) do in these assays?
BAZ2B inh: 70.8µM*; HP1b chromo inh: -13.0%; Sfp inh: -7.5%; G9a inh: inconclusive; JMJD2A Tudor: inconclusive

How did COc1cc(/C=C2/C(=O)N(c3ccc(C)c(C)c3)N=C2C)cc([N+](=O)[O-])c1O do in these assays?
BAZ2B inh: 39.8µM*; HP1b chromo inh: inconclusive; Sfp inh: -3.9%; G9a inh: 2.0%[0.501 µM]; JMJD2A Tudor: 44.7µM*

What do the screens show for `COc1ccccc1NC(=O)CN1CCN(CC(=O)Nc2ccc3c(c2)OCCO3)CC1`?
BAZ2B inh: 2.3%; HP1b chromo inh: 34.5%; Sfp inh: 5.0%; G9a inh: inconclusive; JMJD2A Tudor: -21.3%

How did CCNc1ncc2nc(-c3cccs3)c(=O)n(CCc3ccccc3)c2n1 do in these assays?
Sfp inh: 2.0%; G9a inh: 11.6%[0.501 µM]

Results for O=C(COC(=O)c1c[nH]c2ccccc12)Nc1cccc(F)c1 ?
BAZ2B inh: -4.9%; HP1b chromo inh: 3.5%; G9a inh: -9.5%[12.7 µM]; JMJD2A Tudor: -6.8%

What do the screens show for `CCOC(=O)C1=C(C)N(C)C(C)=C(C(=O)OCC)C1c1ccsc1`?
BAZ2B inh: 4.4%; HP1b chromo inh: 42.9%; Sfp inh: -0.8%; G9a inh: 16.0%; JMJD2A Tudor: 10.3%

What do the screens show for `CCOC(=O)c1c(C)oc2c1c(CN1CCN(CCO)CC1)c(O)c1ccccc12`?
HP1b chromo inh: inconclusive; Sfp inh: inconclusive; G9a inh: 1.41µM*; JMJD2A Tudor: inconclusive

What do the screens show for `COc1cccc(Cn2ccn(-c3ccc(F)cc3)c(=O)c2=O)c1`?
BAZ2B inh: -1.2%; HP1b chromo inh: 49.8%; G9a inh: 2.2%[59 µM]; JMJD2A Tudor: 5.3%

How did O=C(CCCN1C(=O)/C(=C/c2cccs2)SC1=S)NNC(=O)c1ccccc1O do in these assays?
BAZ2B inh: 56.2µM*; HP1b chromo inh: 22.6%; Sfp inh: 21.0%; G9a inh: 18.8%[59 µM]; JMJD2A Tudor: -17.9%

How did OC(COCc1ccco1)CN1CCN(C(c2ccccc2)c2ccccc2)CC1 (centres undefined) do in these assays?
BAZ2B inh: 35.5µM*; HP1b chromo inh: 28.2µM*; Sfp inh: -20.3%; G9a inh: -158.5%; JMJD2A Tudor: 1.26µM*

Results for C[C@@]12CCc3occc3[C@H]1CC[C@@]13C[C@@H](CC[C@H]12)[C@@](O)(CO)C3 ?
Sfp inh: 23.3%

How did COc1ccccc1NC(=O)C(=O)NCC(c1cccnc1)N1CCc2ccccc2C1 (centres undefined) do in these assays?
BAZ2B inh: inconclusive; HP1b chromo inh: 0.5%; G9a inh: inconclusive; JMJD2A Tudor: -28.9%

What do the screens show for `C=C(C)Cn1c(=O)c2c(nc3n2CCN3c2ccc(F)cc2)n(C)c1=O`?
BAZ2B inh: -26.7%; HP1b chromo inh: 1.7%; G9a inh: inconclusive; JMJD2A Tudor: -30.3%

How did O=C(N1CCN(c2ccccn2)CC1)C(Cl)(Cl)Cl do in these assays?
BAZ2B inh: 2.8%; HP1b chromo inh: 41.7%; Sfp inh: -2.4%; G9a inh: -26.8%[59 µM]; JMJD2A Tudor: -3.5%

Results for O=C(CN1CC[n+]2c(-c3cccs3)csc21)c1ccc(-c2ccccc2)cc1 ?
BAZ2B inh: -27.7%; HP1b chromo inh: 14.5%; Sfp inh: -13.7%; JMJD2A Tudor: -24.1%

Results for Cc1cccc(NC(=O)Cn2nnc(-c3nc(-c4ccncc4)no3)c2N)c1 ?
BAZ2B inh: inconclusive; HP1b chromo inh: 168.6%; G9a inh: -28.6%[59 µM]; JMJD2A Tudor: inconclusive

Results for COc1cccc(Cn2c(=O)c(-c3cc(F)cc(F)c3)nc3cnc(N4CCNCC4)nc32)c1 ?
Sfp inh: inconclusive; G9a inh: 4.1%[0.501 µM]

How did O=C(COC(=O)c1ccc(S(=O)(=O)NCc2ccco2)cc1)Nc1ccccc1OC(F)F do in these assays?
BAZ2B inh: 47.0%; HP1b chromo inh: 4.3%; Sfp inh: 31.6µM*; G9a inh: 50.1µM*; JMJD2A Tudor: -19.2%

What do the screens show for `O=[N+]([O-])c1cccc(-c2n[nH]c(=S)n2Cc2ccccc2)c1`?
BAZ2B inh: -12.0%; HP1b chromo inh: 11.9%; Sfp inh: -4.8%; G9a inh: 1.78µM*; JMJD2A Tudor: 79.4µM*

How did Cc1ccc(-c2c(CN3CCN(c4cc(C)ccc4C)CC3)csc2C)cc1 do in these assays?
BAZ2B inh: inconclusive; HP1b chromo inh: 41.4%; G9a inh: -47.0%[59 µM]; JMJD2A Tudor: inconclusive

Results for Cc1ccc(-n2ncc3c2CCCC3NC(=O)CCn2ccnc2C)cc1C (centres undefined) ?
HP1b chromo inh: 31.4%; JMJD2A Tudor: -12.4%

Bioassay records deposited in PubChem by National Center for Advancing Translational Sciences (NCATS).
